# Experimental data as given in PubChem BioAssay (NCI).
# This is part of a sample that, as a whole, favours compounds with a hit. Of some 79,000 tested, about 15% had one in any assay. Values without a mark were called inactive. Active and inactive are the calls of the source. Cut-off read from the data, not from the text of the source: active = growth inhibition above about 70%; inactive = the rest.
# Assays:
# [1] = NCI Yeast Anticancer Drug Screen. Data for the rad50 strain (AID 155);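 note: 0% = growth of vehicle-only cultures of the same strain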; details: S. cerevisiae rad50 strain growth inhibition, stronger effect = higher value
# Outline: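 Compounds were tested on a yeast strain with an engineered DNA damage repair alteration; the reported value is growth inhibition normalised to vehicle treatment.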
# [2] = NCI Yeast Anticancer Drug Screen. Data for the mec2-1 strain (AID 157); details: S. cerevisiae mec2-1 strain, stronger effect = higher value
# Outline: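 Mutant yeast (mec2-1) grown with compound; growth inhibition relative to vehicle control reported.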
# [3] = NCI Yeast Anticancer Drug Screen. Data for the sgs1 mgt1 strain (AID 161);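 note: 0% = growth of cultures given vehicle only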; details: S. cerevisiae sgs1 mgt1 strain, stronger effect = higher value
# Outline: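 Compounds are added to genetically altered yeast, and growth is compared with cultures given vehicle alone to give percent inhibition.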
# [4] = NCI Yeast Anticancer Drug Screen. Data for the cln2 rad14 strain (AID 165);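 note: 0% = growth equal to vehicle treated cultures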; details: S. cerevisiae cln2 rad14 strain, stronger effect = higher value
# Outline: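 Readout is yeast growth inhibition versus vehicle-treated controls, using a strain with cln2 and rad14 alterations exposed to compound.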
# [5] = NCI Yeast Anticancer Drug Screen. Data for the bub3 strain (AID 167); details: S. cerevisiae bub3 mutant strain, stronger effect = higher value
# Outline: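 Growth of a checkpoint-deficient yeast mutant is measured after compound exposure. Values represent inhibition relative to vehicle.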
# [6] = NCI Yeast Anticancer Drug Screen. Data for the mlh1 rad18 strain (AID 175); details: S. cerevisiae mlh1 rad18 strain growth inhibition, stronger effect = higher value
# Outline: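 Genetically defined yeast (DNA repair-deficient) exposed to compounds; growth inhibition determined relative to vehicle.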
# [7] = at 5.0 µM (retest, dose inferred, filed as 0.5)
# [8] = at 50.0 µM (retest, dose inferred, filed as 5.0)
SMILES,"growth inhibition [1, 7]","growth inhibition [1, 8]",growth inhibition ([1]; at 50.0 µM),"growth inhibition [2, 7]","growth inhibition [2, 8]",growth inhibition ([2]; at 50.0 µM),"growth inhibition [3, 7]","growth inhibition [3, 8]",growth inhibition ([3]; at 50.0 µM),"growth inhibition [4, 7]","growth inhibition [4, 8]",growth inhibition ([4]; at 50.0 µM),"growth inhibition [5, 7]","growth inhibition [5, 8]",growth inhibition ([5]; at 50.0 µM),"growth inhibition [6, 7]","growth inhibition [6, 8]",growth inhibition ([6]; at 50.0 µM)
CCCCCCCCCCCCCC(=O)OCC(O)CO (configuration not stated),2%,2%,-2.25%,2%,28%,6.1%,4%,11%,-0.5%,7%,10%,75.3% (active),1%,22%,8.05%,3%,12%,8.55%
CN(C)COC(=S)SCN(C)C,98% (active),98% (active),51.4%,96% (active),99% (active),54.1%,99% (active),99% (active),60.2%,93% (active),99% (active),52.9%,96% (active),99% (active),98.3% (active),96% (active),99% (active),98.2% (active)
Cc1ccc(S(=O)(=O)Nc2ccc3c(c2)Cc2cc([N+](=O)[O-])ccc2-3)cc1,45%,60%,78% (active),24%,58%,45.8%,42%,62%,67.2%,45%,52%,48.3%,57%,63%,59.2%,58%,69%,81.3% (active)
COc1ccc2c(c1)[n+]([O-])c(-c1ccccc1)c(N)[n+]2[O-],47%,98% (active),99.2% (active),40%,99% (active),99.3% (active),73% (active),97% (active),99.2% (active),67%,98% (active),98.8% (active),87% (active),99% (active),99.2% (active),82% (active),99% (active),99% (active)
CC(C)C(C)OC(=O)Nc1cccc(O)c1 (configuration not stated),-142%,-141%,35.3%,-48%,-53%,3.15%,-66%,-48%,18.1%,-50%,-54%,46.5%,-67%,-74%,2.3%,-144%,-102%,18.4%
CC#CS(=O)(=O)c1ccccc1,1%,40%,74.7% (active),-1%,52%,85.5% (active),10%,81% (active),80.7% (active),3%,23%,13.9%,0%,19%,6.35%,36%,87% (active),66.6%
CN(C)c1ccc(C(=C2C=CC(=[N+](C)C)C=C2)c2ccc(N(C)C)cc2)cc1 (tested in a mixture with another compound),98% (active),90% (active),87.5% (active),99% (active),93% (active),88% (active),98% (active),95% (active),89.7% (active),99% (active),95% (active),87.7% (active),98% (active),93% (active),88.5% (active),98% (active),91% (active),86.5% (active)
CSc1nc(SC)c2cnn(Cc3ccccc3)c2n1,-16%,21%,-7.1%,-1%,-15%,4.9%,-15%,25%,9.7%,-11%,-4%,2.35%,-8%,18%,1.3%,18%,7%,16.9%
COc1cc2c(c(OC)c1OC)-c1ccc(SC)c(=O)cc1[C@@H](NC1OC(COC(C)=O)C(OC(C)=O)C(OC(C)=O)C1OC(C)=O)CC2 (some centres not stated),0%,-3%,-1.6%,-1%,-3%,2.55%,1%,5%,9.45%,3%,-14%,74.2% (active),0%,-7%,0.9%,0%,-3%,7.15%
O=S(=O)(O)c1cc(N=Nc2ccc(O)c(O)c2)ccc1/C=C/c1ccc(N=Nc2ccc(O)c(O)c2)cc1S(=O)(=O)O,29%,83% (active),57%,30%,89% (active),67.6%,23%,89% (active),68.5%,31%,31%,18.8%,34%,86% (active),76.3% (active),33%,83% (active),75.4% (active)
CN(C)c1c([N+](=O)[O-])cc(N2C(=O)C=CC2=O)cc1[N+](=O)[O-],81% (active),91% (active),91.8% (active),88% (active),98% (active),93.2% (active),23%,100% (active),93.8% (active),50%,99% (active),90.8% (active),47%,96% (active),92.3% (active),80% (active),96% (active),90.7% (active)
CC(C)CCCC(C)[C@H]1CCC(C2C[C@@H](O)[C@@H]3CC(O)[C@@H](O)C[C@]3(CO)C2=O)[C@]1(C)CCO (some centres not stated),-14%,99% (active),92.5% (active),-13%,99% (active),92.5% (active),-6%,99% (active),91.7% (active),13%,98% (active),90.2% (active),4%,98% (active),91.6% (active),-10%,98% (active),92% (active)
O=C(CNC(=O)C(CSCc1ccccc1)NC(=O)OCc1ccccc1)Oc1c(Cl)c(Cl)c(Cl)c(Cl)c1Cl (configuration not stated),10%,34%,46.9%,8%,30%,61.9%,2%,30%,68.8%,3%,20%,25.6%,-4%,13%,15.9%,9%,51%,66.4%
COC(=O)/C=C1/Nc2ccc(Cl)cc2C(=O)NC1=O,44%,56%,39.3%,36%,45%,27.2%,36%,54%,58.9%,23%,42%,28.9%,41%,80% (active),30.8%,40%,52%,33.5%
O=C(O)Cc1ccccc1CCc1ccccc1Cl,-26%,74% (active),85.2% (active),-11%,72% (active),82.5% (active),-19%,71% (active),83.5% (active),-2%,74% (active),87.1% (active),2%,83% (active),77.1% (active),-19%,83% (active),81.3% (active)
CC(NNC(=S)N(C)C1CCCCC1)c1cc2ccccc2cn1 (configuration not stated),48%,92% (active),86.8% (active),55%,94% (active),75.3% (active),97% (active),94% (active),85.5% (active),94% (active),92% (active),79.8% (active),94% (active),95% (active),84% (active),51%,93% (active),83% (active)
CCCCc1c2c(nc3c1CCc1cc4cc5c(nc4nc1-3)-c1nc3c(c(CCCC)c1CC5)CCC/C3=N/OC)/C(=N\OC)CCC2,0%,76% (active),94.2% (active),2%,94% (active),96% (active),-4%,90% (active),95.8% (active),-22%,93% (active),95.3% (active),-5%,90% (active),95.9% (active),-11%,93% (active),95.7% (active)
CC(C(=O)O)c1cn(Cc2ccccc2)c2ccccc12 (configuration not stated),-2%,61%,4.65%,6%,58%,43.2%,-28%,36%,31.4%,6%,85% (active),-8.85%,21%,80% (active),-43.8%,6%,34%,38.9%
C=C1C(=O)OC2CC1C(O)C/C(C)=C/CC/C(C)=C/C(O)CC2C (configuration not stated),18%,70% (active),-4.95%,19%,84% (active),-20.6%,15%,54%,9.6%,11%,46%,-5%,26%,84% (active),-7.7%,48%,95% (active),83.5% (active)
